Rv3671c protease: Rv3671c serine protease inhibitors, primary screen, biochemical, fluorescence polarization, M. tuberculosis H37Rv; P9WHR9; inhibition, % at 5.96 µM; 0.048% of 320,000 active; in the data active = inhibition above about 38%;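 also: extracellular domain of Rv3671c used as enzyme; 0% = enzyme with DMSO and 100% = no enzyme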
Mtb bLac sens: beta-lactam sensitization of Mtb H37Rv, H37Rv | AID 434955, 2010 | M. tuberculosis H37Rv growth with meropenem, percent inhibition | inhibition, % at 25 µM | 0.27% of 330,000 active; call rule not given here;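 also: growth measured after seven days incubation then overnight dye step; 0% = bacteria only wells and 100% = bacteria with antibiotic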
FBA Mtb inh: Mtb FBA enzyme inhibitors, primary screen, biochemical, fluorescence, strain H37Rv; Fructose-bisphosphate aldolase (Mycobacterium tuberculosis (strain ATCC 25618 / H37Rv)), …; purified M. tuberculosis FBA, fluorescence read-out; inhibition, % at 1 µM; 2.3% of 360,000 active;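 also: 0% = vehicle and 100% = reference inhibitor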
Mtb UGM inh: M. tuberculosis UGM enzyme inhibitors, primary screen, biochemical, fluorescence polarization, single point. UDP-galactopyranose mutase (Mycobacterium tuberculosis (strain ATCC 25618 / H37Rv)), …. purified UGM, fluorescence polarization probe displacement. inhibition, % at 10 µM. 0.06% of 320,000 active. AID 504406, 2011; in the data active = inhibition above about 10%, passing the limit was not always enough
Target sequence (P9WIQ1 whole entry, looked up): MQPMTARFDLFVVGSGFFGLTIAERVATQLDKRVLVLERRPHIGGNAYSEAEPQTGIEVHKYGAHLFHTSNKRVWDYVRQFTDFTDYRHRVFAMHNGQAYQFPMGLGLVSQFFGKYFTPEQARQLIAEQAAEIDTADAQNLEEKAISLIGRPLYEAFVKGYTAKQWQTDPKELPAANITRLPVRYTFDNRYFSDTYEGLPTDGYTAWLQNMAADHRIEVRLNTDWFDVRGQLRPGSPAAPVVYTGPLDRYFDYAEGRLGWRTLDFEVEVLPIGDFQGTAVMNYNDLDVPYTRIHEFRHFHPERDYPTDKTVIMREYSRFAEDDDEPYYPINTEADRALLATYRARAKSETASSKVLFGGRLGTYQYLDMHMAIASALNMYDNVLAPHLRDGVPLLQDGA
GDH-TPI counter-1: GDH-TPI coupling enzyme inhibitors, primary screen, artefact control for M. tuberculosis FBA inhibitor project, biochemical, absorbance, full deck. AID 588335, 2011. GDH-TPI coupled enzyme counterscreen, NADH absorbance. inhibition, % at 4.8 µM. 1.2% of 360,000 active; in the data active = inhibition above about 30%;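 also: 0% = DMSO wells and 100% = wells lacking the enzyme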
Mtb FBA confirm: M. tuberculosis aldolase blockers, biochemical, fluorescence, strain H37Rv, confirmation; shares compounds with FBA Mtb inh; purified M. tuberculosis FBA, fluorescence read-out; inhibition, % at 1 µM; 78% of 5,600 active;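 also: 0% = vehicle wells and 100% = reference inhibitor wells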
GDH-TPI counter-2: GDH-TPI coupling enzyme inhibitors, artefact control for M. tuberculosis FBA inhibitor project, biochemical, fluorescence, high throughput; shares compounds with FBA Mtb inh; GDH-TPI coupled enzyme counterscreen; inhibition, % at 1 µM; 81% of 5,600 active; AID 652141, 2013; in the data active = inhibition above about 10%
* hit, by the source's call. Hits are enriched below; roughly 3.5% of the tested compounds scored in any of these assays. Rule as the data show it, unless noted: active = inhibition above about 27%; inactive = the rest.

What do the screens show for `CN1CCN(C(=O)CN(C)S(=O)(=O)c2ccc(F)cc2)CC1`?
Rv3671c protease: -1; Mtb bLac sens: -6; FBA Mtb inh: 1; Mtb UGM inh: -1; GDH-TPI counter-1: 21

Results for O=C(c1cnccn1)N(c1ccccc1)C1(C(=O)NC2CCCCC2)CCCCC1 ?
Rv3671c protease: 6; Mtb bLac sens: -12; FBA Mtb inh: 30*; Mtb UGM inh: 0; GDH-TPI counter-1: 2; Mtb FBA confirm: 29*; GDH-TPI counter-2: 18*

What do the screens show for `O=C(Cc1cccs1)N/N=C/C=C/c1ccccc1[N+](=O)[O-]`?
Rv3671c protease: -6; Mtb bLac sens: -14; FBA Mtb inh: -1; Mtb UGM inh: -1; GDH-TPI counter-1: 16

What do the screens show for `Cc1ccccc1COC(=O)c1nn(-c2ccccc2)nc1N`?
Rv3671c protease: -20; Mtb bLac sens: 81; FBA Mtb inh: 97*; Mtb UGM inh: 0; GDH-TPI counter-1: 0; Mtb FBA confirm: 79*; GDH-TPI counter-2: 67*

Results for CCCCc1c(O)n2c(nc3ccccc32)[nH]c1=O ?
Rv3671c protease: 2; Mtb bLac sens: -1; FBA Mtb inh: -12; Mtb UGM inh: 2; GDH-TPI counter-1: 0

How did O=c1nc(-c2ccccc2)n(-c2ccc(Cl)cc2)[nH]1 do in these assays?
Rv3671c protease: 0; Mtb bLac sens: 2; FBA Mtb inh: 28*; Mtb UGM inh: -1; GDH-TPI counter-1: -2; Mtb FBA confirm: 128*; GDH-TPI counter-2: 105*

Results for NC(=O)C1CCN(C(=O)COc2ccc3c4c(c(=O)oc3c2)CCCC4)CC1 ?
Rv3671c protease: -2; Mtb bLac sens: 0; FBA Mtb inh: 79*; Mtb UGM inh: 5; GDH-TPI counter-1: 24; Mtb FBA confirm: 166*; GDH-TPI counter-2: 136*

Results for O=C1c2nc3cc(-c4ccco4)[nH]n3c(=O)c2CN1Cc1ccccc1 ?
Rv3671c protease: -3; Mtb bLac sens: -2; FBA Mtb inh: 97*; Mtb UGM inh: 1; GDH-TPI counter-1: -1; Mtb FBA confirm: 104*; GDH-TPI counter-2: 67*

What do the screens show for `CN(CC(=O)Nc1ccccc1Cl)C(=O)COC(=O)C1CC1`?
Rv3671c protease: 1; Mtb bLac sens: 8; FBA Mtb inh: 2; Mtb UGM inh: -2; GDH-TPI counter-1: -9

How did COc1cccc(C(=O)Nc2ccc3nc(N4CCOCC4)cc(C)c3c2)c1 do in these assays?
Rv3671c protease: -3; Mtb bLac sens: -5; FBA Mtb inh: 3; Mtb UGM inh: 0; GDH-TPI counter-1: 6

How did Cc1ccc(C2(c3noc(CN(C)Cc4cnn(C)c4)n3)CCCC2)cc1 do in these assays?
Rv3671c protease: 0; Mtb bLac sens: 5; FBA Mtb inh: 4; Mtb UGM inh: 3; GDH-TPI counter-1: -2

What do the screens show for `Cc1coc2cc3oc(=O)c(CCC(=O)N4C[C@H]5C[C@@H](C4)c4cccc(=O)n4C5)c(C)c3cc12`?
Rv3671c protease: -4; Mtb bLac sens: -3; FBA Mtb inh: 17; Mtb UGM inh: 1; GDH-TPI counter-1: 12

Results for CC(=O)Oc1ccc(C23CC4CC(CC(C4)C2)C3)cc1C(=O)O ?
Rv3671c protease: -8; Mtb bLac sens: -3; Mtb UGM inh: -1

Results for Cc1c(C(C)(C)O)[nH]c2ccc(C(F)(F)F)cc12 ?
Rv3671c protease: -3; Mtb bLac sens: 89; FBA Mtb inh: 4; Mtb UGM inh: -1; GDH-TPI counter-1: 2

What do the screens show for `COc1cc(C(=O)NCCCNc2nc3cc(C)c(C)cc3cc2C#N)cc(OC)c1OC`?
Rv3671c protease: -3; Mtb bLac sens: 5; FBA Mtb inh: 52*; Mtb UGM inh: -3; GDH-TPI counter-1: 5; Mtb FBA confirm: 75*; GDH-TPI counter-2: 62*

Source: PubChem BioAssay
